Reference: PubChem BioAssay (EPA / NIEHS)
Activity calls are given as the source filed them. Rule for the calls: active = hit-call score of the fitted dose curve at least 0.9, where 1 is the maximum; inactive = score below 0.9.

Tests used:
Details in all cases: mRNA level, 48 h; actives raise or lower the signal
[1] = read-out: Ezrin (EZR), EZR (gene 7430); experiment: LTEA_HepaRG_EZR: Life Technologies and Expression Analysis (LTEA) Assay for Ezrin (EZR) using HepaRG (AID 2283491)
Summary of the method: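 Gain or loss of EZR mRNA is scored relative to 0.5% DMSO in human HepaRG cultures treated 48 h with test chemicals in duplicate, eight half-log concentrations from 100 uM.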

[2] = read-out: Cytochrome P450 3A7 (Homo sapiens) (UniProt P24462); experiment: LTEA_HepaRG_CYP3A7: Life Technologies and Expression Analysis (LTEA) Assay for CYP3A7 using HepaRG (AID 2283492)
Summary of the method: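 CYP3A7 transcript measured by qRT-PCR (ACTB, GAPDH, POLR2A normalization) after 48 h chemical exposure of HepaRG cells in duplicate. Eight half-log concentrations, maximum 100 uM, 0.5% DMSO vehicle; bidirectional curve fitting against DMSO baseline.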

CYP3A5 (gene 1577) = experiment: LTEA_HepaRG_CYP3A5: Life Technologies and Expression Analysis (LTEA) Assay for CYP3A5 using HepaRG (AID 2283493)
Summary of the method: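 HepaRG cells, plated 48 h then in serum-free induction medium, dosed in duplicate for 48 h with eight half-log concentrations up to 100 uM in 0.5% DMSO. Gene mRNA by Fluidigm TaqMan qRT-PCR, normalized to ACTB, GAPDH, POLR2A.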

[3] = read-out: Glutathione S-Transferase (GSTA2), GSTA2 (gene 2939); experiment: LTEA_HepaRG_GSTA2: Life Technologies and Expression Analysis (LTEA) Assay for Glutathione S-Transferase (GSTA2) using HepaRG (AID 2283497)
Summary of the method: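 Human HepaRG cells, plated 48 h, then exposed in serum-free induction medium for 48 h to eight half-log concentrations up to 100 uM in 0.5% DMSO, duplicate. GSTA2 mRNA by qRT-PCR, normalized to ACTB/GAPDH/POLR2A; bidirectional fit versus DMSO.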

[4] = read-out: growth arrest and DNA damage 45 (GADD45G), GADD45G (gene 10912); experiment: LTEA_HepaRG_GADD45G: Life Technologies and Expression Analysis (LTEA) Assay for growth arrest and DNA damage 45 (GADD45G) using HepaRG (AID 2283499)
Summary of the method: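 GADD45G transcript level by qRT-PCR (housekeeping-normalized: ACTB, GAPDH, POLR2A) after 48 h chemical treatment of a single HepaRG lot in serum-free induction medium; eight-point half-log series up to 100 uM in 0.5% DMSO, duplicates, up- or down-regulation scored.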

[5] = read-out: Glutamate-cysteine ligase regulatory (GCLM), GCLM (gene 2730); experiment: LTEA_HepaRG_GCLM: Life Technologies and Expression Analysis (LTEA) Assay for Glutamate-cysteine ligase regulatory (GCLM) using HepaRG (AID 2283500)
Summary of the method: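 Differentiated HepaRG cells exposed 48 h in serum-free induction medium to eight half-log concentrations up to 100 uM (0.5% DMSO). GCLM mRNA by TaqMan qRT-PCR, normalized to ACTB, GAPDH and POLR2A; bidirectional fit versus DMSO.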

[6] = read-out: Glutathione S-transferase M3 (GSTM3), GSTM3 (gene 2947); experiment: LTEA_HepaRG_GSTM3: Life Technologies and Expression Analysis (LTEA) Assay for Glutathione S-transferase M3 (GSTM3) using HepaRG (AID 2283501)
Summary of the method: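 GSTM3 transcript levels came from Fluidigm TaqMan qRT-PCR normalized to three housekeeping genes, fitted in both directions against DMSO. HepaRG cultures received chemicals for 48 h in serum-free induction medium (0.5% DMSO), 8 half-log concentrations up to 100 uM, duplicate.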

[7] = read-out: Heat shock 70 kDa protein 1 (HSPA1A), gene 3303; experiment: LTEA_HepaRG_HSPA1A: Life Technologies and Expression Analysis (LTEA) Assay for Heat shock 70 kDa protein 1 (HSPA1A) using HepaRG (AID 2283502)
Summary of the method: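 Human HepaRG cells in serum-free induction medium were exposed in duplicate for 48 h to 8 half-log concentrations, highest 100 uM, in 0.5% DMSO. HSPA1A mRNA read by TaqMan qRT-PCR, normalized to ACTB, GAPDH, POLR2A, fitted bidirectionally against DMSO.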

[8] = read-out: Hypoxia-inducible factor 1-alpha (Homo sapiens) (UniProt Q16665); experiment: LTEA_HepaRG_HIF1A: Life Technologies and Expression Analysis (LTEA) Assay for Hypoxia-inducible factor 1 (HIF1A) Trancription factor using HepaRG (AID 2283503)
Summary of the method: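 Differentiated HepaRG cells in serum-free induction medium exposed 48 h, in duplicate, to 8-point half-log series from 100 uM in 0.5% DMSO. HIF1A mRNA measured by TaqMan qRT-PCR, normalized to ACTB/GAPDH/POLR2A, fitted bidirectionally versus DMSO.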

[9] = read-out: 3-Hydroxy-3-Methylglutaryl-CoA Synthase 2 (HMGCS2), HMGCS2 (gene 3158); experiment: LTEA_HepaRG_HMGCS2: Life Technologies and Expression Analysis (LTEA) Assay for 3-Hydroxy-3-Methylglutaryl-CoA Synthase 2 (HMGCS2) using HepaRG (AID 2283504)
Summary of the method: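 Readout is HMGCS2 transcript by qRT-PCR, housekeeping-normalised (ACTB/GAPDH/POLR2A) and fitted bidirectionally against 0.5% DMSO. Differentiated HepaRG cells received chemicals 48 h, duplicate wells, eight half-log concentrations topping at 100 uM.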

HGF (gene 3082) = experiment: LTEA_HepaRG_HGF: Life Technologies and Expression Analysis (LTEA) Assay for Hepatocyte Growth Facto (HGF) using HepaRG (AID 2283505)
Summary of the method: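 HGF transcript was quantified by TaqMan qRT-PCR against three housekeeping genes after 48 h treatment of HepaRG cells. Exposure ran in duplicate over eight half-log steps topping at 100 uM in 0.5% DMSO vehicle.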

[10] = read-out: Insulin Like Growth Factor 1 (IGF1), IGF1 (gene 3479); experiment: LTEA_HepaRG_IGF1: Life Technologies and Expression Analysis (LTEA) Assay for Insulin Like Growth Factor 1 (IGF1) using HepaRG (AID 2283506)
Summary of the method: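 Differentiated HepaRG cells in serum-free induction medium, exposed 48 h in duplicate to 8 half-log concentrations up to 100 uM in 0.5% DMSO. IGF1 mRNA by Fluidigm qRT-PCR, normalised to ACTB, GAPDH and POLR2A.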

[11] = read-out: Intercellular Adhesion Molecule 1 (ICAM1), ICAM1 (gene 3383); experiment: LTEA_HepaRG_ICAM1: Life Technologies and Expression Analysis (LTEA) Assay for Intercellular Adhesion Molecule 1 (ICAM1) using HepaRG (AID 2283507)
Summary of the method: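 ICAM1 transcript levels measured by qRT-PCR, normalized to three housekeeping genes (ACTB, GAPDH, POLR2A), after 48 h chemical exposure of HepaRG cells. Duplicate eight-point half-log series from 100 uM in 0.5% DMSO; gain or loss fitted against vehicle.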

[12] = read-out: Insulin-like growth factor-binding protein 1 (IGFBP1), IGFBP1 (gene 3484); experiment: LTEA_HepaRG_IGFBP1: Life Technologies and Expression Analysis (LTEA) Assay for Insulin-like growth factor-binding protein 1 (IGFBP1) using HepaRG (AID 2283508)
Summary of the method: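 Read-out is qRT-PCR transcript level normalized to three housekeeping genes, fitted in both directions against 0.5% DMSO. Differentiated HepaRG cells received eight half-log concentrations (top 100 uM) in duplicate for 48 h in serum-free induction medium.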

[13] = read-out: Interleukin 6 (IL6), IL6 (gene 3569); experiment: LTEA_HepaRG_IL6: Life Technologies and Expression Analysis (LTEA) Assay for Interleukin 6 (IL6) using HepaRG (AID 2283509)
Summary of the method: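 Differentiated human HepaRG cells, plated 48 h then switched to serum-free induction medium, were exposed in duplicate for 48 h to eight half-log concentrations up to 100 uM in 0.5% DMSO. IL6 mRNA measured by qRT-PCR, normalized to ACTB/GAPDH/POLR2A.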

[14] = read-out: Interleukin 6 Receptor (IL6R), IL6R (gene 3570); experiment: LTEA_HepaRG_IL6R: Life Technologies and Expression Analysis (LTEA) Assay for Interleukin 6 Receptor (IL6R) using HepaRG (AID 2283510)
Summary of the method: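 Differentiated HepaRG cells, plated 48 h, then exposed in duplicate for 48 h in serum-free induction medium to 8 half-log concentrations (top 100 uM, 0.5% DMSO). IL6R mRNA measured by TaqMan qRT-PCR, normalized to ACTB/GAPDH/POLR2A; bidirectional fit vs DMSO.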

[15] = read-out: Cytochrome P450 4A22 (Homo sapiens) (UniProt Q5TCH4); experiment: LTEA_HepaRG_CYP4A22: Life Technologies and Expression Analysis (LTEA) Assay for Cytochrome P450 4A22 (CYP4A22) using HepaRG (AID 2283495)
Summary of the method: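 Gene expression measured by qRT-PCR against three housekeeping genes (ACTB, GAPDH, POLR2A), with gain or loss fitted relative to 0.5% DMSO vehicle. HepaRG cultures received 48 h chemical treatment, top concentration 100 uM, half-log steps, duplicate wells.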

[16] = read-out: Cytochrome P450 7A1 (Homo sapiens) (UniProt P22680); experiment: LTEA_HepaRG_CYP7A1: Life Technologies and Expression Analysis (LTEA) Assay for Cytochrome P450 7A1 (CYP7A1) using HepaRG (AID 2283496)
Summary of the method: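 HepaRG cells plated 48 h, then switched to serum-free induction medium and exposed in duplicate for 48 h to 8-point half-log series from 100 uM in 0.5% DMSO. CYP7A1 mRNA by qRT-PCR (TaqMan), normalized to ACTB/GAPDH/POLR2A; bidirectional fit versus DMSO.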

[17] = read-out: Fatty Acid-Binding Protein 1 (FABP1), FABP1 (gene 2168); experiment: LTEA_HepaRG_FABP1: Life Technologies and Expression Analysis (LTEA) Assay for Fatty Acid-Binding Protein 1 (FABP1) using HepaRG (AID 2283494)
Summary of the method: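 Differentiated human HepaRG cells were exposed in duplicate for 48 h in serum-free induction medium to 8-point half-log concentration series topping at 100 uM in 0.5% DMSO. FABP1 mRNA measured by TaqMan qRT-PCR, normalized to ACTB/GAPDH/POLR2A; bidirectional fit versus DMSO.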

[18] = read-out: Glutamate-cysteine ligase catalytic (GCLC), GCLC (gene 2729); experiment: LTEA_HepaRG_GCLC: Life Technologies and Expression Analysis (LTEA) Assay for Glutamate-cysteine ligase catalytic (GCLC) using HepaRG (AID 2283498)
Summary of the method: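 Differentiated human HepaRG cells, plated 48 h then switched to serum-free induction medium, were exposed in duplicate for 48 h to 8 half-log concentrations topping at 100 uM in 0.5% DMSO. GCLC mRNA was quantified by qRT-PCR against ACTB, GAPDH and POLR2A.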

Measured: AC50

Sequence of Cytochrome P450 3A7 (Homo sapiens) (P24462 whole entry, looked up): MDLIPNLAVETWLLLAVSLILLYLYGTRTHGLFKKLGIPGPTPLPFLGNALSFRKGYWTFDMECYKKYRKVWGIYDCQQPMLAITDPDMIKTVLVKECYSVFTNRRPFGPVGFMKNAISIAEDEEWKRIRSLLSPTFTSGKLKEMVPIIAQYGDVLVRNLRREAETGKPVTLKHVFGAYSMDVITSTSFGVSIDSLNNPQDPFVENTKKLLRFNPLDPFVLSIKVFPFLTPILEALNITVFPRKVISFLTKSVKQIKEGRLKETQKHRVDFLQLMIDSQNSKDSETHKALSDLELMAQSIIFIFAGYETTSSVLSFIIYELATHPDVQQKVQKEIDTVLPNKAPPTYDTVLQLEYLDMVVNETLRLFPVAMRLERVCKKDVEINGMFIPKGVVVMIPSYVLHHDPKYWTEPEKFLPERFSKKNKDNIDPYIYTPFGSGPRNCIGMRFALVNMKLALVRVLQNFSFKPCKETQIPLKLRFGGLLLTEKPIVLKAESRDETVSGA
Sequence of Hypoxia-inducible factor 1-alpha (Homo sapiens) (Q16665 whole entry, looked up): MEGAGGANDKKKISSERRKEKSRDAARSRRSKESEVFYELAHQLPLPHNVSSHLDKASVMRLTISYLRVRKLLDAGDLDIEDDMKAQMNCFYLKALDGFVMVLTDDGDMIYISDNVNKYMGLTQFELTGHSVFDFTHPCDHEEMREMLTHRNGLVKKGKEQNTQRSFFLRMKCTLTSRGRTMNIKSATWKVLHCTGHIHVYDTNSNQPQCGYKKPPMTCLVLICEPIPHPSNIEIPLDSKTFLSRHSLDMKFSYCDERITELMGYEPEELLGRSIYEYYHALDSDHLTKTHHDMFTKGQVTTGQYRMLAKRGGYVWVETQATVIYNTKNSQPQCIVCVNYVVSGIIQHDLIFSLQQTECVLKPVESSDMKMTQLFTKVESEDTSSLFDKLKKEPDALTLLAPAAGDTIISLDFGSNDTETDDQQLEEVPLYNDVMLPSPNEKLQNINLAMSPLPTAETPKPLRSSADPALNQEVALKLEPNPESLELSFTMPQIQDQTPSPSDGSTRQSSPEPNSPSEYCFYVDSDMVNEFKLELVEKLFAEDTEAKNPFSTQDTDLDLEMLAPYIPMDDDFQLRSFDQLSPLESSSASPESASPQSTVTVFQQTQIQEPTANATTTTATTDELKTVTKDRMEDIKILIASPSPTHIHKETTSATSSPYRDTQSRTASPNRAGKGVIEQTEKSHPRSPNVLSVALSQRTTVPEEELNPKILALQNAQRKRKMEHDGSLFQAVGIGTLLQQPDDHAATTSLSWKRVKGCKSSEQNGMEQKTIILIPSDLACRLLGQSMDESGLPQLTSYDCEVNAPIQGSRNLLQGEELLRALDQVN

On1ccccc1=S
not listed: [15] | [16] | [17] | [18]
inactive: all other assays above

CCCCCCCCCCCCCCCO
not listed: [5] | [7] | [17] | [18]
inactive: all other assays above

Cc1[nH]cnc1C[C@H]1CCc2c(C)c3ccccc3n2C1=O
inactive: CYP3A5 (gene 1577) | [5] | [6]
active: [1] 11.8 µM | [15] 18.9 µM | [16] 22.6 µM | [3] 30.5 µM | [4] 81.1 µM | [8] 24.3 µM | [9] 23.8 µM | HGF (gene 3082) 10.2 µM | [10] 17.8 µM | [11] 35.9 µM | [12] 37.2 µM | [14] 79.3 µM

NC(=O)NO
active: [10] 14.3 µM
not listed: [2] | CYP3A5 (gene 1577) | [5] | [8] | [15] | [16]
inactive: all other assays above

CC(C)CCO
not listed: [7] | [13] | [15] | [16] | [17]
inactive: all other assays above

O=C1OC(=O)C2C3C=CC(C3)C12 (stereo unspecified)
not listed: CYP3A5 (gene 1577) | [7] | [13] | [17] | [18]
inactive: all other assays above

COC(=O)CC(=O)OC
active: [2] 3.64 µM | [16] 50 µM
not listed: [17] | [18]
inactive: all other assays above

CCn1nc(Cc2ccccc2)cc1C1CCN(C[C@H]2C[C@H](N(C)[C@@H](C(=O)O)C(C)C)C[C@@H]2c2cccc(F)c2)CC1
active: [15] 43.5 µM | [16] 13.4 µM | [3] 50 µM | [4] 76.1 µM | [9] 50 µM | [10] 37.7 µM | [11] 50 µM | [12] 73.6 µM
not listed: [5] | [13] | [17] | [18]
inactive: all other assays above

Nc1cccc(N)c1
not listed: [7] | [13] | [17] | [18]
inactive: all other assays above
